Only some compounds are listed: those with a hit (about 3.4% of all), similar ones and a draw of the others.
Mcl1 Noxa PPI = Mcl-1/Noxa interaction inhibition; Q07820; TR-FRET Mcl-1/Noxa peptide binding, 2 h; inhibition, % at 21.7 µM; 220,000 compounds, 1.5% hits; AID 1022;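 active means compounds that cut the protein-peptide binding signal by more than 50% relative to plate controls in a single-dose test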;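 further: His-tagged Mcl-1 with rhodamine Noxa BH3 peptide and terbium anti-His antibody; 0% = Mcl-1 plus Noxa peptide wells and 100% = peptide-only wells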
Target sequence (Q07820 whole entry, looked up): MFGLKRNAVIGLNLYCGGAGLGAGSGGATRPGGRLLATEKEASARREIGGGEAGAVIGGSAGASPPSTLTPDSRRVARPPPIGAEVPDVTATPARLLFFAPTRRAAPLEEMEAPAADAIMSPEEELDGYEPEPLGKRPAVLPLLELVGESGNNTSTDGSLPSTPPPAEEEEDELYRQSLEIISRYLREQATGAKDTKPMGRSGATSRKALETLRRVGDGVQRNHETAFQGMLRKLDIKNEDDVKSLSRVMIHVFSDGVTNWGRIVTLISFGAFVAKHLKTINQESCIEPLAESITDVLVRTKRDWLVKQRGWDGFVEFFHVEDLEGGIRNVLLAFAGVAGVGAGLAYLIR
Bim-Mcl-1 = inhibitors of Bim-Mcl-1 interaction, human | Q07820 | Bead-based flow cytometry, Bim peptide-Mcl-1 binding | inhibition, % at 10 µM | 190,000 compounds, 0.1% hits; in the data active means inhibition above about 40%;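 further: 0% = no compound tracer wells and 100% = peptide blocker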
14-3-3 Bad inh = disrupts binding of bovine 14-3-3 zeta to phospho-Bad peptide; P63103; TR-FRET 14-3-3zeta/Dy647-pBad peptide displacement, 1 h; inhibition, % at 21.7 µM; 220,000 compounds, 0.71% hits; AID 781;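 active means inhibition above about 70%, limit read from the data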;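 further: 0% = full 14-3-3 plus peptide FRET controls and 100% = background without 14-3-3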
Target sequence (P63103 whole entry, looked up): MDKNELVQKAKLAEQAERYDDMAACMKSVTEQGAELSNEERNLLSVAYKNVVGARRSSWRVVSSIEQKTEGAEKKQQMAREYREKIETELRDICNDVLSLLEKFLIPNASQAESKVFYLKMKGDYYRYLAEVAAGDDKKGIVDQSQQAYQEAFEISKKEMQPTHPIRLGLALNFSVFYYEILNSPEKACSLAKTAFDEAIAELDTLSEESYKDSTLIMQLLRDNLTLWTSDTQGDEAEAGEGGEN
Mcl1 Bid PPI = Mcl-1/Bid interaction inhibition; TR-FRET Mcl-1/Bid-Dy647 peptide binding, 1536-well; inhibition, % at 21.7 µM; 220,000 compounds, 0.97% hits; Q07820;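 active means compounds that cut the binding signal by more than half at the single screening dose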;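 further: His-tagged Mcl-1 with europium anti-His antibody binding Bid BH3 peptide; 0% = Mcl-1 plus peptide wells and 100% = peptide-only wells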
NCF1 inh = blocks human p47phox regulatory protein of NADPH oxidases. P14598. p47phox/p22phox peptide binding, fluorescence polarization, 2 h. inhibition, % at 24.7 µM. 220,000 compounds, 0.53% hits. AID 1274;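 further: 0% = p47phox with labelled peptide and 100% = labelled peptide alone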
eIF4E 4G PPI = blocks eIF4E binding to eIF4G; 220,000 compounds, 0.37% hits; TR-FRET eIF4E-eIF4GI(517-606) binding, 2 h; P63073+Q04637; inhibition, % at 21.7 µM;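 further: 0% = full FRET control wells and 100% = background wells lacking eIF4GI fragment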
Numbers without * were called inactive; . = no result given; [ ] = dose if it differs, or a comment.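 How the source made its calls, unless noted: active means inhibition above about 30% (limit read from the data); inactive means the rest.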

SMILES	Mcl1 Noxa PPI	Bim-Mcl-1	14-3-3 Bad inh	Mcl1 Bid PPI	NCF1 inh	eIF4E 4G PPI
CC(C)c1nc2oc3c(N(C)CCO)ncnc3c2c2c1CCC2	10	.	-1	-3	11	1
Cc1cc(C(=O)Nc2ccccc2)oc(=O)c1	-10	.	6	-7	-2	5
CCCn1c(SCC(=O)C(C)(C)C)nc2ccccc21	31	-4	11	21	-6	1
CC(=O)NC(=S)Nc1ccc(NC(=S)NC(=O)/C=C/c2ccco2)cc1	66*	.	32	44	-10	-1
Cc1ccc(/C=C2\Oc3c(ccc(O)c3CN3CCN(CCO)CC3)C2=O)cc1	7	0	-8	-10	0	0
O=C(Cn1cc(SCc2ccc(Cl)cc2)c2ccccc21)N1CCOCC1	2	-4	-2	52*	-1	2
COC(=O)c1cnc(Oc2c(Cl)cc(N)cc2Cl)cc1C(F)(F)F	-2	.	-1	-1	-9	0
Cc1c(/C=N/NC(=O)c2cccs2)c2ccccc2n1Cc1ccccc1Cl	17	.	4	-20	-22	-2
CC1CN(C2CCN(C(=O)COc3ccc(Cl)cc3)CC2)CC(C)O1 (stereo not given)	35	-1	55	57*	-13	1
O=C(Nc1cccc(-c2ccc3nncn3n2)c1)c1ccco1	-6	41*	-7	-9	-8	-7
CCOC(=O)c1ccc(-c2ccc(/C=N/NC(=O)CN(c3cccc(C)c3)S(C)(=O)=O)o2)cc1	3	-9	15	-20	31*	2
COc1ccc(NC(=O)CSc2ncnc3c2sc2ccccc23)c(OC)c1	79*	1	18	16	-1	2
Cc1nn(C)cc1C(C)NCc1c(C(=O)N2CCCCCCC2)nc2ccc(Cl)cn12 (stereo not given)	5	1	1	-3	.	2
CC(=O)Nc1sc(N/N=C/c2ccc(O)cc2)nc1-c1ccc(C)cc1	89*	.	8	-85	-13	-2
Cc1ccc2cccc(Oc3ncnc4scc(-c5ccccc5)c34)c2n1	29	1	6	17	-6	1
COc1cccc(CNc2nc3ccc(C)cc3n3cnnc23)c1	-17	.	3	98*	-21	-5
Cn1cccc1/C=N/N1CCN(Cc2cccc3ccccc23)CC1	14	.	-2	-51	4	8
Cn1ncc(N=Cc2c(O)ccc3ccccc23)c1C(=O)Nc1cccc(Cl)c1	44	2	34	55*	-16	9
CN(CCC#N)C(=O)COC(=O)c1c2c(nc3ccccc13)/C(=C/c1ccco1)CC2	85*	22	-10	63*	-10	7
CC(C)=C1Cc2ccccc2C1=O	-2	2	-7	-41	-4	-1
CC(C)C(C(=O)Nc1ccc2c(c1)OCO2)N1C(=O)c2ccccc2C1=O (stereo not given)	0	-2	-11	-19	-2	2
CCOC(=O)NNC(=S)Nc1c(C)n(C)n(-c2ccccc2)c1=O	10	.	-5	-36	-11	0
CCOC(=O)c1oc2cccc(O)c2c1CN(Cc1ccccc1)C(C)=O	25	0	-7	-48	33*	5
CCc1nc(OCCN(CC)CC)c2oc3ccccc3c2n1	22	-2	80*	42	1	10
C=CCn1c(SC)nnc1-c1ccc2ncccc2c1	18	.	0	-4	-1	-2
SMILES	Mcl1 Noxa PPI	Bim-Mcl-1	14-3-3 Bad inh	Mcl1 Bid PPI	NCF1 inh	eIF4E 4G PPI
COc1ccc(NC(=O)Nc2ccccc2F)cc1Cl	17	-6	1	-18	-1	-2
CCOC(=O)c1ccccc1NC(=O)c1nc2nccc(C)n2n1	9	-1	-3	79*	2	-6
O=[N+]([O-])c1ccc(OCCO)c(P(=O)(c2ccccc2)c2ccccc2)c1	3	.	4	-14	-3	-1
O=C(CCCOc1ccc(Cl)cc1Cl)N/N=C/c1ccccc1	5	2	6	9	51*	3
Cc1csc(NC(=O)C2CCN(S(=O)(=O)c3cccs3)CC2)n1	-9	1	-3	84*	-13	0
CCC1(c2ccccc2)NC(=S)N(c2ccc(C)c(C)c2)N1 (stereo not given)	23	-5	-2	-32	-13	52*
Cc1ccc(CNC(=O)c2ccc(N3CCc4ccccc43)c([N+](=O)[O-])c2)cc1	29	5	19	-4	-8	55*
O=S1(=O)C=CC(c2ccccc2)C1 (stereo not given)	8	.	6	-40	-11	2
COCCn1nnnc1C(c1ccccc1)N1CCN(C)CC1 (stereo not given)	4	-3	72*	15	-5	-6
N#CCCN1CCN(C2=NC(=O)/C(=C\c3cccs3)S2)CC1	2	.	-28	-14	-3	-1
COC(=O)c1nnn(CC(=O)NC(=O)Nc2cccc(Cl)c2C)c1C(=O)OC	3	0	-5	-8	-7	0
Clc1ccc(SCCn2ccnc2)cc1	6	0	22	67*	-12	1
CCN(C(=O)COC(=O)/C=C/c1c(C)nn(-c2ccccc2)c1C)C1CCS(=O)(=O)C1 (stereo not given)	-11	.	-3	-16	2	-16
Cc1ccc(NC(=O)CC(NCC2CCCO2)C(=O)O)cc1C (stereo not given)	17	-1	-13	-20	9	-4
COCc1cc(=O)n2[nH]c(-c3ccsc3-n3c(C)ccc3C)cc2n1	69*	-3	5	-25	-13	0
CCCCCCCCCCCCCCCCn1cc[n+](CC(C)=O)c1	42	-1	98*	59*	96*	68*
O=C(CCCCCN1C(=O)c2ccccc2C1=O)NCc1ccccn1	12	0	77*	0	0	11
CCOC(=O)NC1=NCC(C)S1 (stereo not given)	-4	.	5	6	1	-4
Fc1ccc(-n2nnc(-c3nccs3)n2)cc1	0	1	1	-7	-2	-1
Brc1ccc(C2Nc3cccc4cccc(c34)N2)o1	65*	-1	2	-1	5	2
O=C(CCC(=O)N(CC(=O)NC1CCCCC1)CC1CCCO1)Nc1nccs1 (stereo not given)	-9	0	-6	-9	1	0
Cc1cc(=O)[nH]c(NN=C2C3CC4CC(C3)CC2C4)n1	-9	.	-4	-42	-7	5
CC(C)CC(=O)N1CCN(CC2CC=CCC2)CC1 (stereo not given)	38	0	77*	57*	1	4
c1ccc(NC2=Nc3cccc4cccc2c34)cc1	19	1	-1	-29	-11	4
COc1ccc(C(=O)Nc2cccc(C)c2)cc1S(=O)(=O)N1CCOCC1	3	0	-7	76*	-13	-4

Source: PubChem (several laboratories)
